Data published in PubChem BioAssay (NCI).
Several values for one entry are separate records, joined by “and”; a condition that tells them apart may be missing. Equal entries are not always repeated. Compounds without any hit were thinned out: in the full panel of roughly 83,000, 20% have a hit.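 Each cell line was grown in a 96-well plate and treated with one concentration of compound for 48 hours. Values below 10 were considered active.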 Activity calls are given as the source filed them.

Tests used:
Assay in all cases: NCI-60 one-dose screen, 48 h (100 = growth as untreated, 0 = no growth, -100 = all killed)
Details in all cases: 10 µM unless noted
HCT-15 colon = system: HCT-15 colon
HT29 colon = system: HT29 colon
SNB-75 CNS = system: SNB-75 CNS
SNB-19 CNS = system: SNB-19 CNS
U251 CNS = system: U251 CNS
PC-3 prostate = system: PC-3 prostate
SK-MEL-5 melanoma = system: SK-MEL-5 melanoma
UACC-62 melanoma = system: UACC-62 melanoma
LOX IMVI melanoma = system: LOX IMVI melanoma
SK-MEL-28 melanoma = system: SK-MEL-28 melanoma
SK-MEL-2 melanoma = system: SK-MEL-2 melanoma
EKVX NSCLC = system: EKVX NSCLC
SN12C renal = system: SN12C renal
UO-31 renal = system: UO-31 renal
TK-10 renal = system: TK-10 renal
CAKI-1 renal = system: CAKI-1 renal
A498 renal = system: A498 renal
CCRF-CEM leukemia = system: CCRF-CEM leukemia
MOLT-4 leukemia = system: MOLT-4 leukemia
ACHN renal = system: ACHN renal

SMILES	growth (HCT-15 colon)	growth (HT29 colon)	growth (SNB-75 CNS)	growth (SNB-19 CNS)	growth (U251 CNS)	growth (PC-3 prostate)	growth (SK-MEL-5 melanoma)	growth (UACC-62 melanoma)	growth (LOX IMVI melanoma)	growth (SK-MEL-28 melanoma)	growth (SK-MEL-2 melanoma)	growth (EKVX NSCLC)	growth (SN12C renal)	growth (UO-31 renal)	growth (TK-10 renal)	growth (CAKI-1 renal)	growth (A498 renal)	growth (CCRF-CEM leukemia)	growth (MOLT-4 leukemia)	growth (ACHN renal)
O=C(Oc1ccc(CO[N+](=O)[O-])cc1)c1ccccc1	-83% (active)	-60% (active)	-97.9% (active)	-78.8% (active)	-91.2% (active)	-91.7% (active)	-96.1% (active)	-76.3% (active)	-87.4% (active)	-71.9% (active)	-72.3% (active)	-99.9% (active)	-87.6% (active)	-90.4% (active)	-96.9% (active)	-97% (active)	-71.5% (active)	-47.4% (active)	-50.1% (active)	–
CC(=O)N1N=C(c2ccc(Nc3nc(Nc4ccc(F)cc4)nc(Nc4ccc(Cl)cc4)n3)cc2)CC1c1ccc(N(C)C)cc1 (stereo unspecified)	38.4% (inactive)	36.8% (inactive)	40.3% (inactive)	59.2% (inactive)	53.7% (inactive)	22.2% (inactive)	32.4% (inactive)	35.2% (inactive)	63.1% (inactive)	60% (inactive)	30.8% (inactive)	43.1% (inactive)	66% (inactive)	50.8% (inactive)	50.5% (inactive)	35.3% (inactive)	68.4% (inactive)	-27.6% (active)	29.4% (inactive)	61.8% (inactive)
CCOC(=O)CCCn1c(-c2ccccc2)cc(-c2ccccc2)c(C#N)c1=O	82.3% (inactive)	88.1% (inactive)	71.2% (inactive)	93.5% (inactive)	98.7% (inactive)	63.8% (inactive)	92.7% (inactive)	59% (inactive)	84.7% (inactive)	88.7% (inactive)	94.8% (inactive)	93.4% (inactive)	84.6% (inactive)	71.5% (inactive)	113% (inactive)	57.3% (inactive)	25.7% (inactive)	88.4% (inactive)	82.1% (inactive)	94.7% (inactive)
Nc1ccc(-c2nc3ccc4[nH]ncc4c3c3c2CCCC3)cc1F	15.5% (inactive)	28% (inactive)	19.3% (inactive)	41.9% (inactive)	26.8% (inactive)	27.7% (inactive)	4.72% (active)	14.5% (inactive)	29.4% (inactive)	34.4% (inactive)	6.74% (active)	33.5% (inactive)	27.3% (inactive)	-4.24% (active)	22.1% (inactive)	7.39% (active)	-0.345% (active)	20.5% (inactive)	18.5% (inactive)	–
CN1CCN(Cc2ccc(NC(=O)c3nc4ccc5[nH]ncc5c4c4c3CCCC4)cc2C(F)(F)F)CC1	-74.6% (active)	-83.2% (active)	-90% (active)	-88.8% (active)	-91% (active)	-83.5% (active)	-92.6% (active)	-87.5% (active)	-94.9% (active)	-85.8% (active)	-63.5% (active)	37.2% (inactive)	-88.7% (active)	-85.9% (active)	-86.7% (active)	-46.6% (active)	92.9% (inactive)	-11.1% (active)	-27% (active)	-79.4% (active)
CCCNNC(=O)/C=C/c1ccc(CNCCc2c(C)[nH]c3ccccc23)cc1	42.8% [2.5 µM] (inactive)	5.78% [2.5 µM] (active)	56.9% [2.5 µM] (inactive)	28.6% [2.5 µM] (inactive)	8.11% [2.5 µM] (active)	31.5% [2.5 µM] (inactive)	-13.3% [2.5 µM] (active)	-46% [2.5 µM] (active)	0.891% [2.5 µM] (active)	10.1% [2.5 µM] (inactive)	13.7% [2.5 µM] (inactive)	50.4% [2.5 µM] (inactive)	26.3% [2.5 µM] (inactive)	13.8% [2.5 µM] (inactive)	-16.2% [2.5 µM] (active)	-4.92% [2.5 µM] (active)	-37.6% [2.5 µM] (active)	27.6% [2.5 µM] (inactive)	13.3% [2.5 µM] (inactive)	–
O=C1/C(=C/c2cn(-c3ccccc3)nc2-c2ccccc2)SC(=S)N1c1ccc(Cl)cc1	73% (inactive)	99.1% (inactive)	90.4% (inactive)	71.9% (inactive)	57.2% (inactive)	56.8% (inactive)	78.5% (inactive)	57.5% (inactive)	63.3% (inactive)	73.5% (inactive)	97.4% (inactive)	81.9% (inactive)	69.2% (inactive)	65.7% (inactive)	91.8% (inactive)	75.2% (inactive)	67% (inactive)	54% (inactive)	74.7% (inactive)	81.9% (inactive)
NNCCc1ccccc1	99.7% (inactive) and 91.6% (inactive)	96.5% (inactive) and 100% (inactive)	107% (inactive) and 78.7% (inactive)	98.5% (inactive) and 102% (inactive)	104% (inactive) and 93.7% (inactive)	92% (inactive) and 94.6% (inactive)	90.7% (inactive) and 93.7% (inactive)	89.9% (inactive)	98.2% (inactive) and 88% (inactive)	110% (inactive) and 95.5% (inactive)	100% (inactive) and 106% (inactive)	101% (inactive) and 86.2% (inactive)	96.2% (inactive) and 93% (inactive)	77.5% (inactive)	118% (inactive)	99.7% (inactive) and 88.3% (inactive)	105% (inactive) and 88.4% (inactive)	90.9% (inactive) and 106% (inactive)	104% (inactive) and 96.4% (inactive)	92% (inactive) and 89.9% (inactive)
Cc1cc2nc(C(Cl)Cl)nc(-c3ccc(Cl)cc3)n2n1	-20.4% (active)	2.12% (active)	-22.7% (active)	12.6% (inactive)	4.15% (active)	16.1% (inactive)	41.2% (inactive)	48.5% (inactive)	48.4% (inactive)	18.5% (inactive)	49.2% (inactive)	-14% (active)	36.5% (inactive)	-8.79% (active)	4.92% (active)	-38% (active)	-16.9% (active)	29.2% (inactive)	21.6% (inactive)	-41.7% (active)
N#Cc1cc(-c2ccnc(Nc3ccc(NC(=O)CCl)cc3)n2)ccc1N1CCCC1	-45.7% (active)	-56.9% (active)	-17.5% (active)	5.98% (active)	-33.1% (active)	8.3% (active)	-96% (active)	-71.3% (active)	-84.8% (active)	-52.4% (active)	-39.9% (active)	12% (inactive)	-39.4% (active)	-71.9% (active)	9.16% (active)	-40.4% (active)	16.1% (inactive)	0.0905% (active)	-7.09% (active)	-24.6% (active)
C=C1C(=O)O[C@H]2[C@H]1CC/C(CNS(=O)(=O)c1ccc3ccccc3c1)=C\CC[C@@]1(C)O[C@@H]21	-78.5% (active)	-78.2% (active)	38.2% (inactive)	71.9% (inactive)	48.9% (inactive)	53.6% (inactive)	31.8% (inactive)	-12% (active)	-84.8% (active)	-8.36% (active)	43.7% (inactive)	66.6% (inactive)	29.1% (inactive)	-88% (active)	-78.5% (active)	15.3% (inactive)	58.2% (inactive)	-18.1% (active)	-27.6% (active)	-39.3% (active)
COc1cc2ncnc(Nc3ccc(F)c(Cl)c3)c2cc1OCC(=O)N1CCCCC1	86.1% (inactive)	77.1% (inactive)	87.7% (inactive)	91.8% (inactive)	96.9% (inactive)	84.6% (inactive)	90.4% (inactive)	91.7% (inactive)	87.4% (inactive)	99.2% (inactive)	88.1% (inactive)	63.5% (inactive)	76.4% (inactive)	43.5% (inactive)	23.9% (inactive)	44.5% (inactive)	43.5% (inactive)	94.2% (inactive)	73.8% (inactive)	32.2% (inactive)
CONC1=Nc2cc(NC(N)=NCc3ccccc3)c(N(C)C3CCCCC3)cc2OC1	101% (inactive)	29.5% (inactive)	40.9% (inactive)	68.8% (inactive)	53.1% (inactive)	51.1% (inactive)	74.9% (inactive)	70.1% (inactive)	50.2% (inactive)	87.9% (inactive)	91.5% (inactive)	62% (inactive)	64.8% (inactive)	75.5% (inactive)	82.3% (inactive)	93.7% (inactive)	82.4% (inactive)	68.2% (inactive)	54.2% (inactive)	79.1% (inactive)
Nc1ccc(S(=O)(=O)c2ccc(N)cc2)cc1	114% (inactive) and 106% (inactive)	106% (inactive) and 98.1% (inactive)	87.8% (inactive)	100% (inactive) and 104% (inactive)	94.6% (inactive) and 106% (inactive)	85.2% (inactive) and 94.1% (inactive)	92.8% (inactive) and 108% (inactive)	98.7% (inactive) and 104% (inactive)	94.6% (inactive) and 102% (inactive)	114% (inactive) and 102% (inactive)	122% (inactive) and 113% (inactive)	94.7% (inactive)	101% (inactive)	89.8% (inactive) and 75.5% (inactive)	100% (inactive)	86.6% (inactive)	103% (inactive) and 106% (inactive)	94.8% (inactive) and -23.9% (active)	109% (inactive) and 108% (inactive)	–
